Laboratory results reported in PubChem BioAssay (NCATS).
Records with an inconclusive call do not appear. Activity calls are given as the source filed them. Calls follow the shape of the dose curve; as a rule, active = well fitted inhibition curve with a large enough effect; inconclusive = small, poorly fitted or top-dose-only effect; inactive = no such curve, though single readings can be large or run the other way.

What follows are compounds tested against Rap guanine nucleotide exchange factor 4 (Homo sapiens) (UniProt Q8WZA2) (assay: Confirmatory qHTS for antagonist of cAMP-regulated guanine nucleotide exchange factor 4 (EPAC2) (AID 1645885; also: nearly all actives have a fitted effect of over 25% in size)). Settings: EPAC2 Rap1B-BODIPY-GDP exchange fluorescence, biochemical; series mostly up to 12.7 µM; activity change, negative = inhibition: at the top concentration.
Sequence of Rap guanine nucleotide exchange factor 4 (Homo sapiens) (Q8WZA2 whole entry, looked up): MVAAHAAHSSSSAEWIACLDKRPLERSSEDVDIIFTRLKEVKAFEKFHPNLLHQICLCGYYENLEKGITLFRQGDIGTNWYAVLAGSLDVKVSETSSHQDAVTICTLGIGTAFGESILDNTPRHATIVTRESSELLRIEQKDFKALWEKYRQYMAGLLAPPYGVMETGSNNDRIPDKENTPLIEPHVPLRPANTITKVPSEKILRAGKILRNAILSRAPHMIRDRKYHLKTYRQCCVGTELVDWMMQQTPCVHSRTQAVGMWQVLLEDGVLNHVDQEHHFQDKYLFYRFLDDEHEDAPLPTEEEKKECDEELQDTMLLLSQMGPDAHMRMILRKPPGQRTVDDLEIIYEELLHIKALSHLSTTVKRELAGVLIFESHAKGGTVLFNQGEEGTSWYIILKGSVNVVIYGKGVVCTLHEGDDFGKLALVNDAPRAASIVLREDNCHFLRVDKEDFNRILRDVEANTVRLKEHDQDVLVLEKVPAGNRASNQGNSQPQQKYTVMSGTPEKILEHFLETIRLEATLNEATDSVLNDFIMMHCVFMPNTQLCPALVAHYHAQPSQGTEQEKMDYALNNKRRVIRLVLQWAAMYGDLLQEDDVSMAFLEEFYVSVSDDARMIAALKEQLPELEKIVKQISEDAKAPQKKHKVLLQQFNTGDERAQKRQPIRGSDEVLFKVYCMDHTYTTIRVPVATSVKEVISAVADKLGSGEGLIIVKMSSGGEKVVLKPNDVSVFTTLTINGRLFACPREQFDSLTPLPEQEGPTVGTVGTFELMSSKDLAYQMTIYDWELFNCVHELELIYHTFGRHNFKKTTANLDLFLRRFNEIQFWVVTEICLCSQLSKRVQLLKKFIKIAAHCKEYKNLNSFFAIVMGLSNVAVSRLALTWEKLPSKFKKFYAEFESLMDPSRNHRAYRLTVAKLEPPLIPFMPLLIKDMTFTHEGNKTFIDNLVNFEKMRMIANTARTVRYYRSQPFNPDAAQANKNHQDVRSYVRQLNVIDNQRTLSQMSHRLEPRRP
% is scaled to controls: 0 for no effect and ±100 for the full control effect; potency is read from the fitted curve at half-maximal effect.

Potency, active:
CCN(CC)c1ccc2cc(-c3nc(-c4ccccc4F)no3)c(=O)oc2c1 4.78 µM, CC1(C(=O)NS(=O)(=O)c2ccc(Cl)s2)CCN1C(=O)C1(c2ccc(Cl)cc2)CCC1 (stereo not given) 8.49 µM, CCN1C/C(=C/c2ccc(N3CCOCC3)cc2)C(=O)/C(=C/c2ccc(N3CCOCC3)cc2)C1 67.5 µM

Activity change, negative = inhibition, inactive:
Cc1ccc(-c2cc(C(=O)Nc3ccc4c(c3)OCCO4)c3ccccc3n2)cc1 7.98%, C[C@@H]1CN([C@@H](C)CO)S(=O)(=O)c2ccc(Br)cc2O[C@H]1CN(C)Cc1ccccc1F 6.82% [at 114 µM], COCCn1c(=N)c(C(=O)NC2CCCC2)cc2c(=O)n3cc(C)ccc3nc21 14.6%, COc1ccc(C2C=C(c3ccccc3)Nc3nnnn32)cc1 (stereo not given) 6.18% [at 114 µM], CC(=O)/C(=C/N(C)C)Sc1ccc(C)cc1 -16.3% [at 114 µM], Cc1ccc(C(=O)NCCCNC(=O)c2ccco2)cn1 -9.12% [at 114 µM], CC(C)(C)c1ccc(OCCC(=O)OCC(=O)Nc2ccc(N3CCOCC3)cc2)cc1 -26.1% [at 114 µM], C#CC(c1ccccc1)(c1ccccc1)n1ccnc1 92.6% [at 114 µM], O=C(O)CCn1cc(/C=C2\NC(=S)N(c3ccccc3)C2=O)c(-c2ccc(Br)cc2)n1 48.9% [at 114 µM], COc1ccc(/C=C2/SC(=S)N(c3ccc(S(=O)(=O)Nc4nccs4)cc3)C2=O)cc1 -14.8% [at 114 µM], COc1ccc(OC)c(NC(=O)CN(C)CCOc2ccc(Br)cc2)c1 -42% [at 114 µM], COCCCN1C(=O)C(CC(=O)NCc2cccc3ccccc23)CC(C(=O)N2CCCCCC2)=C1C (stereo not given) -9.1% [at 114 µM], CC(=N\NC(=O)c1ccccc1)/C(=N/O)C(=O)Nc1ccccc1 11.1%, COC(=O)c1cc2oc(C)cc2n1Cc1c(C)cc(C)cc1C 1.58%, COc1ccc(N2CCN(C(=O)c3cc(C)on3)CC2)cc1 -0.798% [at 114 µM], CS(=O)(=O)c1ccc2c(c1)sc1nc(=O)c(/C=C3/C=CC(=O)C(O)=C3)c(N)n12 -9.74% [at 114 µM], COc1ccc(C(C)=O)cc1COc1ccc(F)cc1 -27.4%, O=C(O)c1ccccc1N/N=C/C1=C(N2CCOCC2)C(=C\c2ccccc2)/CC1 -15.9% [at 114 µM], CCCCOC(=O)CSc1nnc(-c2ccc(Cl)cc2Cl)o1 -12.1%, CC(=O)Nc1ccc(C=NNc2ccc(S(=O)(=O)Nc3ccccc3C(=O)O)cc2[N+](=O)[O-])cc1 -11.8%, CC1=NN(c2ccccc2)C(=O)C1/C=C1\NC(=S)NC1=O (stereo not given) 1.19%, C=CCSc1nc(-c2ccc(OC)cc2)c(C#N)c(=O)n1CC=C -12.9%, CCN(CC)CCn1c2c(c(SCC(=O)Nc3nc4ccccc4s3)nc1=O)CCCC2 -13% [at 114 µM], CCOC(=O)c1sc(N2C(=O)C(O)=C(C(=O)c3ccco3)C2c2cccc([N+](=O)[O-])c2)nc1C (stereo not given) 78.7% [at 114 µM], CCCCOc1ccccc1NC(=O)Cn1c(-c2cncs2)nc2ccccc21 9.91%, CC(NCc1cccn1C)c1ccccc1 (stereo not given) -11.9% [at 114 µM], N#Cc1c(NC(=O)c2ccccc2)sc2c1CCCCC2 -6.39%, CCOC(=O)C1=C(C)OC(N)=C(C#N)C1c1ccc(OC)c(CSc2ccccn2)c1 (stereo not given) -17.7%, COc1ccc(-c2cc(C(F)F)n3ncc(C(=O)N4CCc5ccccc54)c3n2)cc1 7.58% [at 114 µM], CN(C)CC/C=C1/c2ccccc2Sc2c(O)cc(Cl)cc21 -12.7% [at 114 µM], CC(C)(C)c1cc(NC(=O)COC(=O)c2ccc(O)cc2O)n(-c2ccccc2)n1 -5.89%, COc1ccc(-c2nc3n(c(=O)c2C#N)CCS3)cc1 -4.61%, Cc1cscc1-c1ccc(C(=O)Nc2c(C)cccc2C)o1 -6.87%, COC(=O)c1c(NC(=O)c2c(OC)cccc2OC)sc2c1CCCC2 -6.43%, Cc1cccc(C(=O)Nc2ccc3c(c2)ncn3C)c1 -1.67% [at 114 µM]

outcome, inactive:
CCNC(=O)C1(C)CCN(C(=O)c2ccc(C(=O)OC)cc2)C1 (stereo not given) inactive; activator; fitted 1.5101 uM, O=C1CC(=O)N(CCc2ccccc2)C(=O)N1CCc1ccccc1
